From PMC4336329 (PLoS ONE, 2015)
Among all 310,000 compounds or so, about 2,200 (0.71%) showed an effect of 50% or more. The effect is printed as a negative number. Only a selection was taken, and strong results are over-represented in it overall.

Each compound was assayed against human ether-à-go-go-related gene (hERG) potassium channel (human, UniProt Q12809) (assay: primary screen, population patch clamp on CHO cells stably expressing hERG; higher = less effect of the substance).
Description: Briefly, Chinese hamster ovary (CHO) cells stably expressing the hERG channel were dislodged from tissue culture flasks and dispensed into PPC plates. […] During the recording, background leak currents were estimated by a 100 ms step to -80 mV from an initial holding potential of -70 mV and subtracted from the subsequent current measurement. The campaign was conducted in two phases using slight differences in recording protocol. In the first phase, the initial voltage pulse used a 100 ms step to -30 mV from a holding potential of -70 mV, a 2 s conditioning step to +25 mV, and a 2 s test step to -30 mV. During the second phase of the screen, the potential during the conditioning step was raised to +45 mV. In both phases of the campaign, a secondary voltage pulse was applied using the same parameters as the second phase initial pulse. The initial and secondary pulses were applied in the absence of compound, and upon application of 1 μM and 10 μM test concentrations. Small molecule effects on hERG current density were quantified by […].

Sequence of human ether-à-go-go-related gene (hERG) potassium channel (Q12809 whole entry, looked up): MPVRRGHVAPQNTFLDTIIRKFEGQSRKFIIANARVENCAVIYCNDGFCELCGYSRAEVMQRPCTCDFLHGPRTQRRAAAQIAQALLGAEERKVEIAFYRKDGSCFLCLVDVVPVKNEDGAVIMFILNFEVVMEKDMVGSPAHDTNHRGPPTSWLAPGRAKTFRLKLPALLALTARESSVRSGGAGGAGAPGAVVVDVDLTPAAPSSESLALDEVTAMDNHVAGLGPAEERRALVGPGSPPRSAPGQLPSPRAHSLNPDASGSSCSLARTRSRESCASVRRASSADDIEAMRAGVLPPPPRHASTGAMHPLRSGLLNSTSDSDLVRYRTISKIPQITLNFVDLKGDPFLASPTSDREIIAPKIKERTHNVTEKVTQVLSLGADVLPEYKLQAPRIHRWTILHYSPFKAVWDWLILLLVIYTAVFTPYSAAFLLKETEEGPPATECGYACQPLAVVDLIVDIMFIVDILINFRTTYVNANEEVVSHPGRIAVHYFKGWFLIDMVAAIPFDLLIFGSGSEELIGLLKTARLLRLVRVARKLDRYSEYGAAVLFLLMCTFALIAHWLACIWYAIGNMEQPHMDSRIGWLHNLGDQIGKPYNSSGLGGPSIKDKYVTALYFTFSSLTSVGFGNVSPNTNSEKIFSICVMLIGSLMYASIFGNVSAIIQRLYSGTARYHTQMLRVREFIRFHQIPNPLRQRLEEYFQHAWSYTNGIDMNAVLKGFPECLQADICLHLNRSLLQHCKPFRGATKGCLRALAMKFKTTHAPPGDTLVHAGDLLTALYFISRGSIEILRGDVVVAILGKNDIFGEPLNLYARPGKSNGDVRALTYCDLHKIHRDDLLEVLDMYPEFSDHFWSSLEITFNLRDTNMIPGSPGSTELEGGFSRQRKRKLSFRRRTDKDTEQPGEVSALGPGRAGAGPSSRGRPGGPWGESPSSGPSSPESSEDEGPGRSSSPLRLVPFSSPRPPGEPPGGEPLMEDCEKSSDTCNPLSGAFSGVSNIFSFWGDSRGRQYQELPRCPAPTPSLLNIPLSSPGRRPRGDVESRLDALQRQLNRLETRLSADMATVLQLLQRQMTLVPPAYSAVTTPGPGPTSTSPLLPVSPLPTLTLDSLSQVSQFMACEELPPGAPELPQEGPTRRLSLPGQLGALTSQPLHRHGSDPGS

Q: With `OCCC1CN(Cc2cccn2-c2cccnc2)CCN1CCc1ccccc1` (centres unmarked) as the compound, how does the “hERG current change (%, negative = inhibition) at 1uM” value read?
A: -37.5%

Q: Which “hERG current change (%, negative = inhibition) at 1uM” value does the source give for `Cc1cc(C(=O)N2CCCC(N3CCN(c4ccccc4C)CC3)C2)n(C)n1` (centres unmarked) here?
A: -87.7%

Q: How did the “hERG current change (%, negative = inhibition) at 1uM” value turn out when `COc1ccc(NC(=O)CN2CCN(S(=O)(=O)N(C)C)CC2)cc1` was run?
A: 13.9%

Q: For `CC(=O)c1c(C(C)=O)c(C)n(C(c2ccccc2)c2ccccc2)c1C`, which “hERG current change (%, negative = inhibition) at 1uM” value is on record?
A: -4.36%

Q: For `O=C(Nc1ccccc1)N(C1=NCCCCS1)c1cccc2ccccc12`, which “hERG current change (%, negative = inhibition) at 1uM” value is on record?
A: 5.62%

Q: Which “hERG current change (%, negative = inhibition) at 1uM” value does the source give for `O=C(N/N=C/c1cc(Cl)cc([N+](=O)[O-])c1O)C(O)(c1ccccc1)c1ccccc1` here?
A: -62.4%

Q: With `CNC(=S)Nc1cc(C(=O)N2CCCC2)ccc1N1CCCC1` as the compound, how does the “hERG current change (%, negative = inhibition) at 1uM” value read?
A: 2.01%

Q: With `Cc1ccc(CN2CCN(CCCn3cccn3)CC2CCO)cc1` (centres unmarked) as the compound, how does the “hERG current change (%, negative = inhibition) at 1uM” value read?
A: -23.7%

Q: For `Cc1ccc2nc(C)cc(N/N=C/c3ccc(F)cc3)c2c1`, which “hERG current change (%, negative = inhibition) at 1uM” value is on record?
A: 0.285%

Q: How did the “hERG current change (%, negative = inhibition) at 1uM” value turn out when `O=C(CSc1cccc[n+]1[O-])C12CC3CC(CC(C3)C1)C2` was run?
A: 6.16%

Q: For `COc1cccc(CC2(CO)CCCN(Cc3ccc(CO)o3)C2)c1` (centres unmarked), which “hERG current change (%, negative = inhibition) at 1uM” value is on record?
A: -1.35%

Q: For `O=[N+]([O-])c1ccc(N2CCCCC2)cn1`, which “hERG current change (%, negative = inhibition) at 1uM” value is on record?
A: 13.9%

Q: With `O=CN1CCCN(C(=O)CC2C(=O)NCCN2Cc2cccc(Oc3ccccc3)c2)CC1` (centres unmarked) as the compound, how does the “hERG current change (%, negative = inhibition) at 1uM” value read?
A: -14.6%

Q: For `O=C(COc1ccc2ccccc2c1)N1CCN(C(=O)c2ccc([N+](=O)[O-])cc2)CC1`, which “hERG current change (%, negative = inhibition) at 1uM” value is on record?
A: -69.3%

Q: With `C=CCOc1ccccc1CN1CCC(Cc2ccccc2)CC1` as the compound, how does the “hERG current change (%, negative = inhibition) at 1uM” value read?
A: -51.6%

Q: With `CC(=O)O.Cc1nc(NCCc2ccc(F)cc2)c(C#N)c(C)c1[N+](=O)[O-]` as the compound, how does the “hERG current change (%, negative = inhibition) at 1uM” value read?
A: -41.9%

Q: `O=c1cc(-c2ccccc2[N+](=O)[O-])oc2ccccc12` was tested. Which “hERG current change (%, negative = inhibition) at 1uM” value did it give?
A: 7.73%

Q: How did the “hERG current change (%, negative = inhibition) at 1uM” value turn out when `CCCCCCCN1C(N(C)C)=NC[C@@H]1Cc1ccccc1` was run?
A: -69%

Q: For `CCN(CC)CCOc1nnc(-c2ccc(OC)cc2)c2ccccc12`, which “hERG current change (%, negative = inhibition) at 1uM” value is on record?
A: -25.1%

Q: How did the “hERG current change (%, negative = inhibition) at 1uM” value turn out when `C[n+]1c2n(c3ccccc31)N=C(c1ccccc1)CS2.[Br-]` was run?
A: -17.3%

Q: `COc1cccc(CN(C)CC(O)COC(c2ccccc2)c2ccccc2C)c1` (centres unmarked) was tested. Which “hERG current change (%, negative = inhibition) at 1uM” value did it give?
A: -8.56%

Q: `O=C(C1CCC1)N1CCN(c2ccnc3cc(Cl)ccc23)CC1` was tested. Which “hERG current change (%, negative = inhibition) at 1uM” value did it give?
A: -59.6%

Q: Which “hERG current change (%, negative = inhibition) at 1uM” value does the source give for `CCOC(=O)C(CC)Sc1nc2c(c(=O)[nH]c(=O)n2C)n1CCc1ccccc1` (centres unmarked) here?
A: -30.9%

Q: Which “hERG current change (%, negative = inhibition) at 1uM” value does the source give for `COc1cc2c(cc1OC)C(c1ccc([N+](=O)[O-])cc1)N(C(C)=O)CC2` (centres unmarked) here?
A: 5.11%

Q: With `C=Cc1ccc(COC(=O)c2cn(CC)c3nc(C)ccc3c2=O)cc1` as the compound, how does the “hERG current change (%, negative = inhibition) at 1uM” value read?
A: -21%

Q: For `CC(C)c1ccc(CN2CCC(Oc3ccc(C(=O)N4CCCC4)cc3)CC2)cc1`, which “hERG current change (%, negative = inhibition) at 1uM” value is on record?
A: -33.7%

Q: How did the “hERG current change (%, negative = inhibition) at 1uM” value turn out when `COc1cn(-c2ccccc2)nc1C(=O)OCC(=O)Nc1ccc(C)c(C)c1` was run?
A: 12.1%

Q: How did the “hERG current change (%, negative = inhibition) at 1uM” value turn out when `O=C(CN1CCN(S(=O)(=O)c2ccc(F)cc2)CC1)Nc1ccc2c(c1)OCO2` was run?
A: -8%

Q: `CCCCC(c1nnnn1C1CCCC1)N1CCN(C2CCCC2)CC1.Cl` (centres unmarked) was tested. Which “hERG current change (%, negative = inhibition) at 1uM” value did it give?
A: -82%

Q: Which “hERG current change (%, negative = inhibition) at 1uM” value does the source give for `CCCCN1C(Nc2ccccc2)=NC[C@@H]1C` here?
A: 16.3%

Q: `COc1ccc(N2C(=O)CC(NCCNc3ccc([N+](=O)[O-])cn3)C2=O)cc1` (centres unmarked) was tested. Which “hERG current change (%, negative = inhibition) at 1uM” value did it give?
A: -13.7%

Q: How did the “hERG current change (%, negative = inhibition) at 1uM” value turn out when `O=[N+]([O-])c1ccc(NC(=S)N/C(=N/CS(=O)(=O)c2ccccc2)c2ccccc2)cc1` was run?
A: 11%

Q: How did the “hERG current change (%, negative = inhibition) at 1uM” value turn out when `CCOc1ccc(N2C(=O)CC(n3nc(C)cc3C)C2=O)cc1` (centres unmarked) was run?
A: 3.53%

Q: Which “hERG current change (%, negative = inhibition) at 1uM” value does the source give for `CC(=O)c1ccc(S(=O)(=O)N2CCCC(N(C)CCc3ccccc3)C2)cc1` (centres unmarked) here?
A: -78.7%

Q: `O=C(NCc1ccco1)C1CCN(c2ccc(S(=O)(=O)N3CCOCC3)cc2[N+](=O)[O-])CC1` was tested. Which “hERG current change (%, negative = inhibition) at 1uM” value did it give?
A: -51.5%

Q: With `COc1ccccc1Nc1nc(N)nc(CN2CCN(Cc3ccc4c(c3)OCO4)CC2)n1` as the compound, how does the “hERG current change (%, negative = inhibition) at 1uM” value read?
A: -79.8%

Q: Which “hERG current change (%, negative = inhibition) at 1uM” value does the source give for `CC(C)=CCCC(C)CN1CCC(n2nccc2NC(=O)c2cccnc2)CC1` (centres unmarked) here?
A: -5.79%

Q: `CCCc1cc(NCCCN2CCOCC2)n2c(nc3ccccc32)c1C#N` was tested. Which “hERG current change (%, negative = inhibition) at 1uM” value did it give?
A: -37%

Q: How did the “hERG current change (%, negative = inhibition) at 1uM” value turn out when `O=C(CN1CCOCC1)Nc1ncc(Br)cc1Br` was run?
A: 4.34%

Q: Which “hERG current change (%, negative = inhibition) at 1uM” value does the source give for `Cc1ccc2nc(SC(C)C(=O)NC3CCCc4ccccc43)[nH]c2c1` (centres unmarked) here?
A: 11.6%

Q: With `Cc1c(C(=O)OCC(=O)NCc2ccco2)oc2ccccc12` as the compound, how does the “hERG current change (%, negative = inhibition) at 1uM” value read?
A: 10.1%

Q: Which “hERG current change (%, negative = inhibition) at 1uM” value does the source give for `O=C(CN1CCN(CC(=O)Nc2ccccn2)CC1)Nc1ccccn1` here?
A: -9.95%

Q: Which “hERG current change (%, negative = inhibition) at 1uM” value does the source give for `CN(C)S(=O)(=O)N1CCN(c2cc(Cl)ccc2Cl)CC1` here?
A: 16.5%

Q: `O=C(CN1CCN(Cc2ccccc2)CC1)Nc1nc2ccccc2s1` was tested. Which “hERG current change (%, negative = inhibition) at 1uM” value did it give?
A: -24.1%

Q: For `COC(=O)[C@@H]1[C@H]2C[C@H]3c4[nH]c5ccccc5c4CCN3C[C@@H]2CC[C@@H]1O`, which “hERG current change (%, negative = inhibition) at 1uM” value is on record?
A: -21.3%

Q: How did the “hERG current change (%, negative = inhibition) at 1uM” value turn out when `O=C(NCCNC(=O)c1cc(OCC(F)(F)F)ccc1OCC(F)(F)F)Nc1ccccc1` was run?
A: -15%

Q: How did the “hERG current change (%, negative = inhibition) at 1uM” value turn out when `Cc1cccc(C(=O)Nc2ccccc2SCC2CSc3nc4ccccc4c(=O)n32)c1` (centres unmarked) was run?
A: -66.5%

Q: Which “hERG current change (%, negative = inhibition) at 1uM” value does the source give for `COc1cc(C(=O)N(C)CC2CCN(CCc3cccc(C(F)(F)F)c3)CC2)ccc1C` here?
A: -63.8%

Q: How did the “hERG current change (%, negative = inhibition) at 1uM” value turn out when `O=C(NC1(C(F)(F)F)NC(=O)N(Cc2ccco2)C1=O)c1cccs1` (centres unmarked) was run?
A: 19.2%

Q: How did the “hERG current change (%, negative = inhibition) at 1uM” value turn out when `CCN(CC)CCOC(=O)c1ccc(Cl)cc1Cl.Cl` was run?
A: -8.41%

Q: With `COc1cccc(CN(C)CC2CCCN(CCc3ccc(Cl)cc3)C2)c1OC` (centres unmarked) as the compound, how does the “hERG current change (%, negative = inhibition) at 1uM” value read?
A: -3.32%

Q: How did the “hERG current change (%, negative = inhibition) at 1uM” value turn out when `O=C1NC(C(F)(F)F)(C(F)(F)F)N=C2SC=CN12` was run?
A: 1.69%

Q: How did the “hERG current change (%, negative = inhibition) at 1uM” value turn out when `O=C(O)C(=O)O.c1ccc(COc2ccc(OCCCCN3CCCC3)cc2)cc1` was run?
A: -28.2%
